# Among all 340,000 compounds or so, about 1,000 (0.29%) were called active. Rule as the data show it: inconclusive = inhibition above about 29% without an active follow-up result; inactive = below that. A selection follows. Potency and affinity values are given separately.
# Molecular target: Genome polyprotein (Dengue virus type 2 (strain 16681-PDK53)) (UniProt P29991)
# Test: Dengue-2 NS5 methyltransferase inhibitors, primary screen, biochemical, confirmation dose response (AID 588689)
# Conditions: Dengue-2 NS5 methyltransferase capping enzyme assay, at 25 µM, stronger effect = higher value
# [1] = measured here: pilot screen replicate inhibition
Compound,inhibition,inhibition [1]
Cn1ncc([N+](=O)[O-])c1C(=O)Nc1cccc2ccccc12,-4.99% (inactive),–
CC(C)CN(C(=O)COC(=O)CCCc1c[nH]c2ccccc12)c1c(N)n(Cc2ccccc2)c(=O)[nH]c1=O,1.62% (inactive),–
Clc1ccc(OCCn2cnc(Cl)c2Cl)cc1,2.87% (inactive),–
Cc1cccn2cc(CCNC(=O)c3ccc(Br)o3)nc12,3.48% (inactive),–
O=C1COCCOCCOCCOCC(=O)NCCN1,-2.15% (inactive),–
CCOC(=O)C1=CN(Cc2ccco2)S(=O)(=O)N(C)C1c1ccc(C(F)(F)F)cc1 (stereo not given),-11.6% (inactive),-0.605%
O=C(CSc1nnc(Cc2ccccc2)o1)NCCN1C(=O)CSC1=O,-7.38% (inactive),–
CCc1ccc(/C=C(/C#N)C(N)=S)s1,0% (inactive),–
CCCCc1ccc(/C=C(\C#N)C(N)=S)s1,0% (inactive),–
Cc1ccc(N2C(=O)CC(Nc3ccc(Cl)c(S(=O)(=O)N(C)C)c3)C2=O)c(C)c1 (stereo not given),-11.6% (inactive),–
Cc1ccc(S(=O)(=O)NCCOCCNS(=O)(=O)c2ccc(C)cc2)cc1,-4.78% (inactive),–
CC(/C=C1\SC(=S)N(CC(=O)O)C1=O)=C\c1ccccc1,26% (inactive),–
CC(C)C(C(=O)O)N1C(=O)/C(=C/C=C/c2ccco2)SC1=S (stereo not given),42.9% (inactive),–
CCC(C(=O)O)N1C(=O)/C(=C/c2cccn2C)SC1=S (stereo not given),-25.5% (inactive),–
CC(/C=C1\SC(=S)N(CC(=O)N2CCN(c3ccccc3)CC2)C1=O)=C\c1ccccc1,-0.73% (inactive),–
CC(C)C(C(=O)O)N1C(=O)/C(=C/c2cccn2C)SC1=S (stereo not given),-19.5% (inactive),–
CC(/C=C1\SC(=S)N(CCC(=O)Nc2ccc(O)cc2)C1=O)=C\c1ccccc1,1.3% (inactive),–
CC(/C=C1\SC(=S)N(NC(=O)c2ccncc2)C1=O)=C\c1ccccc1,21.6% (inactive),–
CCOC(=O)c1c(C)[nH]c(C(=O)OCC(=O)NC2(C#N)CCCCC2)c1C,-11.6% (inactive),–
O=c1n(Cc2ccccc2F)c2ccccc2n1Cc1ccccc1F,-3.2% (inactive),–
FC(F)(F)c1ccccc1/C=N/n1c(C2CCCCC2)n[nH]c1=S,10.6% (inactive),–
COc1ccc(N=C2SC(C(=O)O)CC(=O)N2C)cc1 (stereo not given),0.68% (inactive),–
COc1cccc(NC(=O)CN(C)C(=O)c2cccc(S(=O)(=O)N3CCN(c4ccccc4)CC3)c2)c1,-6.1% (inactive),–

Compound,inhibition,inhibition [1]
O=C(COc1ccc(S(=O)(=O)N2CCCCC2)cc1)NCC1CCCO1 (stereo not given),-5.9% (inactive),–
Cc1nnc(NCCc2ccccc2)c2ccccc12,-6.68% (inactive),–
O=C(/C=C/c1cccc([N+](=O)[O-])c1)OCC(=O)N1CCN(C(=O)c2ccco2)CC1,0.39% (inactive),–
COc1cccc(NC(=O)C2CCCN2C(=O)Nc2ccccc2F)c1 (stereo not given),-4.94% (inactive),–
Oc1ccc2ccccc2c1CN1CCN(C/C=C/c2ccccc2)CC1,-14.3% (inactive),–
CC(/C=C1\SC(=S)N(CCCC(=O)Nc2ccc(C(=O)O)cc2)C1=O)=C\c1ccccc1,11.7% (inactive),–
O=C(O)c1ccc(N2C(=O)/C(=C/C=C/c3ccccc3)SC2=S)cc1,16% (inactive),–
COc1ccc(NC(=O)CN(C)C(=O)c2cccc(S(=O)(=O)N3CCN(C)CC3)c2)cc1,-5.07% (inactive),–
CCOC(=O)c1c(NC(=O)C2C3C=CC(C3)C2C(=O)O)sc2c1CCC(C)C2 (stereo not given),-2.91% (inactive),–
CCOC(=O)c1c(NC(=O)C2C3CCC(O3)C2C(=O)O)sc2c1CCC(CC)C2 (stereo not given),4.42% (inactive),–
CCOC(=O)c1c(NC(=O)C2C3C=CC(C3)C2C(=O)O)sc2c1CC(C)CC2 (stereo not given),7.29% (inactive),–
CCOC(=O)c1c(NC(=O)C2C3C=CC(C3)C2C(=O)O)sc2c1CCCC2 (stereo not given),4.37% (inactive),–
COc1cc2c(cc1OC)C(C(N)=O)NCC2 (stereo not given),0.81% (inactive),–
O=C(CN1CCN(c2ccccc2F)CC1)c1ccc(O)c(O)c1,6.62% (inactive),–
CNS(=O)(=O)c1cccc(C(=O)OCC(=O)Nc2ccc(OC)cc2[N+](=O)[O-])c1,6.24% (inactive),–
CCCCC(=O)Nc1cc(Cl)ccc1C(=O)O,1.56% (inactive),–
COc1ccc(NC(=O)Cc2ccc(Cl)cc2Cl)cn1,-4.71% (inactive),–
CCC(=O)Nc1cc(Cl)ccc1C(=O)O,-5.46% (inactive),–
COc1ccc(Nc2ccc(Cl)cc2)c(C(=O)O)c1,9.44% (inactive),–
CC(C)(C)c1ccc(S(=O)(=O)N2CCN(c3ncccn3)CC2)cc1,-5.15% (inactive),–
O=C(OCCCOC(=O)c1cc[n+]([O-])cc1)c1cc[n+]([O-])cc1,-7.73% (inactive),–
CN(C)/C=C1\C(=O)N(c2ccc(Oc3ccccc3)cc2)CS1=O (stereo not given),-8.86% (inactive),4.42%
C=CCN1C(=O)C(Cc2ccc(F)cc2)S/C1=N/N=C/c1cccs1 (stereo not given),-3.47% (inactive),–

Compound,inhibition,inhibition [1]
O=C(Nc1sc2c(c1C(=O)O)CCC2)c1cccc(Cl)c1,15.2% (inactive),–
Cc1cccc(C(=O)Nc2sc3c(c2C(=O)O)CCCC3)c1,2.61% (inactive),–
CC(=O)c1cccc(NC(=O)C23CC4CC(C2)CC(n2cncn2)(C4)C3)c1,-0.64% (inactive),–
NCCCC[C@@H](C(=O)NCCCCCCCCCCC(=O)N1CCNCC1)n1cc(CCCC(=O)O)nn1,-0.8% (inactive),–
Cc1cc2ccccc2n2c(SCC(=O)N3CCOCC3)nnc12,-8.09% (inactive),–
COc1ccc(CNC(=O)C(C)OC(=O)CCN2C(=O)C3CC=CCC3C2=O)cc1 (stereo not given),2.89% (inactive),–
CC1Cc2ccccc2N1C(=O)CSc1ncccn1 (stereo not given),-4.43% (inactive),–
COc1cc(Br)cc(/C=C/c2ccc3cccc(O)c3n2)c1OC,13.2% (inactive),–
C=CCOc1ccc(/C=C\c2nc(O)c([N+](=O)[O-])c(=O)[nH]2)cc1OC,0.57% (inactive),–
COc1ccc2cc(/C=N/NC(=O)CSCc3ccc([N+](=O)[O-])cc3)c(Cl)nc2c1,4.46% (inactive),–
c1ccc(CSc2nnc3c(n2)OC(c2ccco2)Nc2ccccc2-3)cc1 (stereo not given),-0.8% (inactive),–
Cc1ccc(SCc2[nH]nc3c2C2(C(=O)Nc4ccc(F)cc42)C(C#N)=C(N)O3)cc1 (stereo not given),2.51% (inactive),3.94%
CCSc1nnc2c(n1)OC(C)(C)Nc1ccccc1-2,-5.52% (inactive),–
CSc1nnc2c(n1)OC1(Nc3ccccc3-2)C(=O)Nc2ccccc21 (stereo not given),3.9% (inactive),–
O=C(CSc1nnc(Cc2ccccc2)n1-c1ccc(Cl)cc1)N1CCOCC1,-3.47% (inactive),–
N=C1C(c2ccccc2)=C(O)C2CCc3ccccc3N12 (stereo not given),-2.07% (inactive),–
CC(=O)N1CCN(c2ccc([N+](=O)[O-])cc2C#N)CC1,-1.43% (inactive),–
O=C1N/C(=C/c2cccn2-c2ccc(F)cc2)C(=O)N1Cc1ccccc1,-0.68% (inactive),–
O=C1NC(=O)N(Cc2ccccc2)C1=O,0% (inactive),–
O=C(CN1CCN(c2ccc(F)cc2)CC1)c1ccc2c(c1)OCO2,-2.07% (inactive),–
CC(=O)OC1C([N+]2(C)CCCCC2)C[C@H]2C3CC[C@H]4C[C@H](OC(C)=O)C([N+]5(C)CCCCC5)CC4(C)[C@H]3CCC12C (stereo not given in full),-1.47% (inactive),–
O=C1C(SCCO)=C(SCCO)C(=O)c2ccccc21,-3.66% (inactive),–
Cn1c(SCc2ccccc2)nccc1=O,1.94% (inactive),–

Compound,inhibition,inhibition [1]
COc1ccc(Nc2ncnc3sc(-c4ccccc4)cc23)cc1,-5.46% (inactive),–
O=C(NN1C(=O)/C(=C/c2cccs2)SC1=S)c1ccccc1,-1.93% (inactive),–
Cc1ccc(S(=O)(=O)NN2C(=O)/C(=C/c3ccccn3)SC2=S)cc1,14% (inactive),–
O=C(NN1C(=O)/C(=C/c2cccs2)SC1=S)c1ccncc1,-4.6% (inactive),–
CCN1C(=O)/C(=C/c2cccs2)S/C1=N\S(=O)(=O)c1ccc(C)cc1,-2.56% (inactive),–
Cc1cc(C)cc(OCC(=O)N/N=C/c2ccccn2)c1,6.27% (inactive),–
COc1cc2c(cc1OC)C(c1cccs1)N(C(=S)NC(C)C)CC2 (stereo not given),-5.35% (inactive),–
Cc1ccc(-c2nnn(CC(=O)N(Cc3ccccc3)C(C(=O)NC(C)(C)C)c3ccncc3)n2)o1 (stereo not given),-0.68% (inactive),–
Cc1cccc(C)c1OCC(O)Cn1c2ccccc2c2ccccc21 (stereo not given),-10.5% (inactive),–
CCCc1c(C)c2ccccc2[nH]c1=O,-1.65% (inactive),–
Cc1ccc(C(=O)O)cc1NS(=O)(=O)c1ccc2c(c1)oc(=O)n2C,-6.53% (inactive),–
O=C(O)c1cccc(N2C(=O)c3ccc4c5c(ccc(c35)C2=O)C(=O)N(c2cccc(C(=O)O)c2)C4=O)c1,16.5% (inactive),–
O=C(O)c1cc(C(=O)O)cc(N2C(=O)CSC2=S)c1,-4.42% (inactive),–
O=C(O)c1cccc(N2C(=O)C3CC=CCC3C2=O)c1 (stereo not given),-1.37% (inactive),–
Cc1cc(C)cc(N2C(=O)C=CC2=O)c1,-24.7% (inactive),–
N/C(=N\OC(=O)Oc1ccccc1)c1ccc(Cl)cc1,2.93% (inactive),–
COc1ccc(CNC(=O)c2cc(=O)c3cc(C)cc(C)c3o2)cc1,-5.29% (inactive),–
O=[N+]([O-])c1ccc(SCc2c(F)cccc2Cl)nc1,-6.18% (inactive),–
O=C(O)/C=C/C(=O)Nc1ccc(-c2ccccc2)cc1,-12.6% (inactive),–
O=C(O)/C=C/C(=O)Nc1ccc(C(=O)c2ccccc2)cc1,-4.59% (inactive),–
CC(C)CN(C(=O)CCCSc1nc2ccccc2[nH]1)c1c(N)n(Cc2ccccc2)c(=O)[nH]c1=O,2.91% (inactive),–
CCC1(C)Cc2c(sc3[nH]c(=S)[nH]c(=S)c23)CO1 (stereo not given),-4.57% (inactive),–
CC1(C)Cc2c(sc3[nH]c(=S)[nH]c(=O)c23)CO1,-1.64% (inactive),–
